# Bioassay records (PubChem)
# NR2F2 inh – NR2F2 (human) inhibition, primary screen; P24468; HEK293T NGFI-A luciferase reporter, luminescence; inhibition, % at 8.6 µM; 370,000 tested, 0.7% active;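 active = inhibition above a per-plate cutoff, mean inhibition of test wells between control levels plus 3 SD, cut at about 38% in these data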;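 also: cells cotransfected with COUP-TFII expression vector driving the NGFI-A reporter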
# Target sequence (P24468 whole entry, looked up): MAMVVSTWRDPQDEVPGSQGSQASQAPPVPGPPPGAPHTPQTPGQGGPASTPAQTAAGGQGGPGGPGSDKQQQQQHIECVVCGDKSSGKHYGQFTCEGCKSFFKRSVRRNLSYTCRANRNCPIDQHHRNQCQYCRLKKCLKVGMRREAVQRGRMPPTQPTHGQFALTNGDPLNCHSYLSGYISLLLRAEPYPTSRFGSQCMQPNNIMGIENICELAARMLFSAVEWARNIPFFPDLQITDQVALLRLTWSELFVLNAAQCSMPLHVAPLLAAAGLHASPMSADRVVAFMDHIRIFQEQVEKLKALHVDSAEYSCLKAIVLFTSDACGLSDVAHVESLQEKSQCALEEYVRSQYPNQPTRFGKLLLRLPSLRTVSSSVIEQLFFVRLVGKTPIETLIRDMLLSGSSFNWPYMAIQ
# Gli-Sufu antag – Gli-Sufu pathway antagonism. inhibition, % at 5 µM. Sufu-KO-LIGHT fibroblasts, Gli luciferase reporter luminescence. 340,000 tested, 0.74% active. AID 588413;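 active = inhibition above about 55%, limit read from the data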
# SRC2 inh – inhibits human steroid receptor coactivator 2 | 370,000 tested, 0.17% active | Q15596 | HEK293 GAL4-SRC2 luciferase reporter, luminescence | inhibition, % at 9 µM;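 active = inhibition above the mean inhibition of all tested compounds plus 3 SD, set per campaign, cut at about 52% in these data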
# SRC1 inh – inhibits human SRC1 coactivator; Q15788; HEK293 GAL4-SRC1 luciferase reporter, luminescence; inhibition, % at 3.6 µM; 360,000 tested, 0.12% active; AID 588354;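 active = inhibition above the campaign mean plus 3 SD, with each screening campaign given its own cutoff, cut at about 60% in these data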
# NR5A2 inv ag – suppresses constitutive activity of human LRH-1 | O00482 | HEK293T StAR-luciferase reporter, LRH-1 transfected, 24 h | inhibition, % at 3.6 µM | 360,000 tested, 0.13% active;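 active = inhibition above the mean inhibition of all tested compounds plus 3 SD, cut at about 73% in these data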
# NCOA3 inh – inhibits human SRC3 coactivator | HEK293 GAL4-SRC3 luciferase reporter, luminescence | inhibition, % at 3.6 µM | 360,000 tested, 0.17% active | AID 588352;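 active = inhibition above a per-campaign cutoff, the mean of all compounds plus 3 SD, cut at about 60% in these data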;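 also: higher means less SRC3-driven luciferase light from the GAL4 reporter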
# VP16 Luc counter – counter-screen for COUP-TFII antagonists: inhibitors of VP16 | shares compounds with NR2F2 inh | HEK293 Gal4-VP16 luciferase reporter, luminescence | inhibition, % at 8.5 µM | 2,500 tested, 25% active | AID 687007; in the data active = inhibition above about 13%
# NR2F2 inh conf – COUP-TFII (NR2F2) inhibition, confirmation assay; shares compounds with NR2F2 inh; inhibition, % at 8.5 µM; HEK293 NGFI-A luciferase reporter, luminescence; 2,500 tested, 45% active;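 active = mean inhibition over three repeats above a set limit taken from the earlier primary screen, cut at about 38% in these data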
# Hits are given with their value; – = inactive; · = no result given. Hits are enriched below; roughly 1.3% of the tested compounds scored in any of these assays.
SMILES,NR2F2 inh,Gli-Sufu antag,SRC2 inh,SRC1 inh,NR5A2 inv ag,NCOA3 inh,VP16 Luc counter,NR2F2 inh conf
Cc1c(/C(O)=C2\C(=O)C(=O)N(CCCN(C)C)C2c2ccco2)cnn1-c1ccccc1 (stereo not drawn),49,–,–,–,–,–,–,–
CCCCCN1CCCCC(NC(=O)CSc2ccccc2)C1=O (stereo not drawn),–,·,–,·,·,·,·,·
CC(=O)c1ccc(OCCCC(=O)Nc2ccc(C)c(S(=O)(=O)N3CCCCC3)c2)cc1,61.2,–,–,–,–,–,–,40.4
COc1cccc(CNc2nc3cc(-c4ccsc4)sc3c(=O)n2C)c1OC,66,·,–,–,–,–,–,46
COc1ccc(-c2cn(-c3ccc(SC(F)F)cc3)c3[n+]2CCC3)cc1OC,–,–,–,–,–,–,·,·
O=C(OCCCN1CCC2(CCCCC2)C1=O)c1ccccc1,–,·,–,·,·,·,·,·
COc1ccc(CCC(=O)Nc2ccc(C)c(S(=O)(=O)N(C)C)c2)cc1OC,41,–,–,–,–,–,–,–
CC(C)(C)c1ccc(C(=O)Nc2cccc3c(=O)[nH][nH]c(=O)c23)cc1,48,–,–,–,–,–,–,54
O=C(c1cccc(C(F)(F)F)c1)N1CC[C@H]2[C@H](CCCN2Cc2ccccc2)C1,–,·,–,·,·,·,·,·
O=C1c2ccccc2S(=O)(=O)N1Cc1nc2ccccc2s1,42,–,–,–,–,–,–,–
CCN(CC)C(=O)CSc1nnc(-c2ccccn2)n1C,–,·,–,·,·,·,·,·
CCOc1ccc(-n2c(-c3ccc(OC)cc3)c[n+]3c2CCCCC3)cc1,82.7,87.2,–,–,84.5,–,19.6,72.3
Cc1cc(Oc2ccc(N)cn2)cc(C)c1Cl,38,–,–,–,–,–,–,–
Cc1ccc2nc(-c3ccc(NC(=O)CSc4nnc(Cc5cccs5)n4C)cc3)sc2c1,–,·,–,·,·,·,·,·
Cc1ccc(NC(=O)C2CCN(S(=O)(=O)c3c(C)noc3/C=C/c3ccco3)CC2)nc1,39,–,–,–,–,–,–,–
O=C(NCc1cccnc1)C1CCC(c2ccc(Cl)cc2)CC1 (stereo not drawn),41,–,–,–,–,–,–,55
Cc1cccc(CCN2C(N(C)C)=NC[C@@H]2Cc2ccccc2)c1,–,–,–,–,–,–,·,·
S=C(NCC1CCCO1)N1CCN(c2nc(-c3ccc(Cl)cc3)cs2)CC1 (stereo not drawn),59.4,–,–,–,–,–,–,–
CC1=C(CO)C(=O)OC([C@@H](C)C2CC[C@H]3C4C[C@H]5O[C@]56[C@@H](O)C=CC(=O)[C@]6(C)C4CC[C@]23C)C1 (stereo partly drawn),43.7,–,68.4,–,–,–,49.1,41.0
Fc1ccc(NC(=S)NNc2ncc(C(F)(F)F)cc2Cl)c(F)c1,57.5,–,–,–,–,–,19.6,–
CCc1ccc(CCNC(=O)OC2CC3CC2[C@H]2CCCCN2C3)cc1 (stereo partly drawn),–,·,–,·,·,·,·,·
CCOC(=O)[C@@]12CN(C(=O)OC(C)(C)C)CC=C1N(Cc1ccc(OC)cc1)C(=O)[C@H]2CC(=O)N1CCCC1,–,·,–,·,·,·,·,·
CC(C)(C)c1ccc(S(=O)(=O)N2CCCC(C(=O)N3CCN(Cc4ccccc4)CC3)C2)cc1 (stereo not drawn),45,·,–,·,·,·,–,–
O=C1c2cccc(OCc3ccc(F)cc3)c2CCN1Cc1ccc(F)cc1,57.8,–,–,–,–,–,–,43.5
Cc1cccc(-c2cc(NC=O)c3ncc(-c4cccc(C(=O)N(C)C)c4)n3c2)c1,–,·,–,–,–,–,·,·
Cc1ccc(CN2CCCCC(NC(=O)c3ccc(-c4ccccc4)cc3)C2=O)cc1 (stereo not drawn),–,·,–,·,·,·,·,·
Cn1cc(/C=C/c2cc[n+](C)cc2)c2cc(Cl)ccc21,59.1,–,–,–,–,–,–,–
COc1ccc(S[C@]2(C(=O)N3CCOCC3)CC(=O)N(S(=O)(=O)c3ccc(F)cc3)[C@@H]2c2ccc(OC)cc2)cc1,–,·,–,·,·,·,·,·
CC(C)(C)CCN1CCC[C@H](NC(=O)COc2ccc(F)c(Cl)c2)C1,–,·,·,·,·,·,·,·
